About 8,800 targets were measured; listed, in parts, are those with a hit and a random draw of the rest. About 0.5% of all pairs of compound and target were hits. Values without a mark were called inactive.
What was measured:
Assay in all cases: log2 fold change, soluble protein after heating vs DMSO (PISA); higher = thermal stabilisation; K562 lysate, 10 uM; active = over 0.2 and 3.5 SD of the protein, either way, in both replicates (recomputed)
[1] = compound: C/C(=N\NC(=O)C1=CC(=CC=C1)S(=O)(=O)N2CCOCC2)/C3=C(C=CC(=C3)Cl)O
Procedure, shortened: (§1)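 Pellets of K562 cells were dounce-homogenised in PBS pH 7.4 with 1 mM MgCl2, and the crude extract was held at 1 mg/mL protein for a 30 min treatment with 10 μM compound. Aliquots were heated for 3 min over 48°C-58°C and pooled before NP-40 was added to 0.5% at 4°C. The supernatant from 21,000xg for 90 min was quantified by TMTpro 16plex LC-MS/MS with channel sums equalised. Values are reported from duplicates as log-two fold change in thermal stability relative to solvent controls.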

[2] = compound: C1=CC2=C(C=CC(=C2)/C=C\3/C(=O)NC(=NCC4=CC=CS4)S3)N=C1
Procedure, shortened: as §1

[3] = compound: C1=CC=C2C(=C1)C3=NNC4=CC=CC(=C43)C2=O
Procedure, shortened: as §1

[4] = compound: C1CCN(C1)C(=O)NC2=CC=CC(=C2)NC3=NC=C(C(=N3)NCCC4=CN=CN4)Br
Procedure, shortened: as §1

[5] = compound: C1CN(CCC1(CC2=CC=C(C=C2)Cl)N)C3=NC=NC4=C3C=CN4
Procedure, shortened: as §1

erlotinib = compound: C#Cc1cccc(Nc2ncnc3cc(OCCOC)c(OCCOC)cc23)c1 [erlotinib]
Procedure, shortened: as §1

[6] = compound: C1=CC(=CC=C1C2=NC3=C(N2)C=C(C=C3)C(=O)N)OC4=CC=C(C=C4)Cl
Procedure, shortened: as §1

[7] = compound: C1=CC2=NC=CN=C2C=C1/C=C/3\C(=O)NC(=O)S3
Procedure, shortened: as §1

[8] = compound: C1=CC=C(C=C1)C2=NC(=C(N2)C3=CC=NC=C3)C4=CC(=C(C=C4)Cl)O
Procedure, shortened: as §1

IRAK-1-4 Inhibitor I = compound: C1COCCN1CCN2C3=CC=CC=C3N=C2NC(=O)C4=CC(=CC=C4)[N+](=O)[O-] [IRAK-1-4 Inhibitor I]
Procedure, shortened: as §1

UniProt O95793, sequence (O95793 whole entry, looked up): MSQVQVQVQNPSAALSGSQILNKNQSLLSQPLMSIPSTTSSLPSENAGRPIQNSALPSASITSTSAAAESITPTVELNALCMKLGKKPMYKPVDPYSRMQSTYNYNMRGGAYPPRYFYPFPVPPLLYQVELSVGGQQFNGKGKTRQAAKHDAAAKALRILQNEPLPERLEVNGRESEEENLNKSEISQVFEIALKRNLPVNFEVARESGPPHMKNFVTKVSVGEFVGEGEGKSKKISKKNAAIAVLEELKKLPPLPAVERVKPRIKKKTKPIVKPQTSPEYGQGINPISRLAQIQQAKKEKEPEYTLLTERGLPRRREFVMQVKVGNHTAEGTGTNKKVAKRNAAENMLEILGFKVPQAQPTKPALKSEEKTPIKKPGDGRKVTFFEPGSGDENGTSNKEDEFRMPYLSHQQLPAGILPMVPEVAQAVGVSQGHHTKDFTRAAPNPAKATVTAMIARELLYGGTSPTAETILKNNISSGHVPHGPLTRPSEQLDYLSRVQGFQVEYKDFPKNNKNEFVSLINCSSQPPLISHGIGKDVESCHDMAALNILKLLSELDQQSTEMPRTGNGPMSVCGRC
UniProt Q96CQ1, sequence (Q96CQ1 whole entry, looked up): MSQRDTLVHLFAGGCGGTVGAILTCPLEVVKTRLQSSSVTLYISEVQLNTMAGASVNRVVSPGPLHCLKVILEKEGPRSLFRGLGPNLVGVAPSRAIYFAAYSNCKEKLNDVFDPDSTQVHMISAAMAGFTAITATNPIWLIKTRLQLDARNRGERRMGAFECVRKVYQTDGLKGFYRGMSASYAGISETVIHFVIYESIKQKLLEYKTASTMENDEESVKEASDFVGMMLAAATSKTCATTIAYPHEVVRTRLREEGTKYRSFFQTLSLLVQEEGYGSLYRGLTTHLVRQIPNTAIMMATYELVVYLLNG
UniProt Q9UL54, sequence (Q9UL54 whole entry, looked up): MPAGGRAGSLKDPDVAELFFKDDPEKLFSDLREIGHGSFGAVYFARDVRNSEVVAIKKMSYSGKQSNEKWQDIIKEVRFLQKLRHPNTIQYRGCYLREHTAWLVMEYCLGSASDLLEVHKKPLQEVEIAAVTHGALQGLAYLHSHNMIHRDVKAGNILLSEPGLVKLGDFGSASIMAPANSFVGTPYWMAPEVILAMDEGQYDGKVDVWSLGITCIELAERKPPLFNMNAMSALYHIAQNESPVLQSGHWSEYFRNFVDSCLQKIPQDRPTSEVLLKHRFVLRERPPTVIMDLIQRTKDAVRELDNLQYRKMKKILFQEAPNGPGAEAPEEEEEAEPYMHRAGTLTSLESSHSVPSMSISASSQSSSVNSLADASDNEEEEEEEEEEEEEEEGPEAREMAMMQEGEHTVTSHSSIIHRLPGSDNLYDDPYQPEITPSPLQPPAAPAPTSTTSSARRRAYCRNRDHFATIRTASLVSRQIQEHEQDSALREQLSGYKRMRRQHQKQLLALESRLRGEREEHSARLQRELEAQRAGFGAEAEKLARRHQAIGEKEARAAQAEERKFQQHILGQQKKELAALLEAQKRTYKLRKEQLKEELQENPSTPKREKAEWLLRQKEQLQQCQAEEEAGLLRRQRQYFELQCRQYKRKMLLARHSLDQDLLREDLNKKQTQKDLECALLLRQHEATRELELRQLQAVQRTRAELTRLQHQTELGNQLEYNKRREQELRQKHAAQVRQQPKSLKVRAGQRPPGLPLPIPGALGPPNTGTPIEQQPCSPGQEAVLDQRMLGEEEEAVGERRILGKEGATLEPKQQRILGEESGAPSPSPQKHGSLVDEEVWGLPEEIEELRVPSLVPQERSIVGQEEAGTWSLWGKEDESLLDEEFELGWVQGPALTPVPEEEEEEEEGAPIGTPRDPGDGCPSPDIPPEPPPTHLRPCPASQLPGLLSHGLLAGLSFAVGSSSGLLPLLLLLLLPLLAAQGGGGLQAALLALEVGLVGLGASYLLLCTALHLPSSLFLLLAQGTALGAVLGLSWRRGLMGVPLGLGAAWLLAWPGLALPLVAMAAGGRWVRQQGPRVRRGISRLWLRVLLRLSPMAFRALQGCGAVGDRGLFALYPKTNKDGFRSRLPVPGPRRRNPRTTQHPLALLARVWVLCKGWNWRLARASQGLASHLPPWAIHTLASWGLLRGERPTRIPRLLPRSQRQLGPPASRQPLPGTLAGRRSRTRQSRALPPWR
UniProt Q15544, sequence (Q15544 whole entry, looked up): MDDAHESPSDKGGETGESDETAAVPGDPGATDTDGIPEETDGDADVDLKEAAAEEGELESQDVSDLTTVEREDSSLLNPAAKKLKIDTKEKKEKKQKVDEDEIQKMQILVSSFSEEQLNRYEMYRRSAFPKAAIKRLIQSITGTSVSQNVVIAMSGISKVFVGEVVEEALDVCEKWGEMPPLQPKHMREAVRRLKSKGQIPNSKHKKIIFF

| Target | log2 fold change [1] | log2 fold change [2] | log2 fold change [3] | log2 fold change [4] | log2 fold change [5] | log2 fold change (erlotinib) | log2 fold change [6] | log2 fold change [7] | log2 fold change [8] | log2 fold change (IRAK-1-4 Inhibitor I) |
| --- | --- | --- | --- | --- | --- | --- | --- | --- | --- | --- |
| TARDBP (UniProt K7EN94) | 0.293 | -0.12 | -0.12 | 0.001 | -0.19 | – | – | – | – | – |
| STAU1 isoform 3 (UniProt O95793) | – | – | – | – | – | -0.006 | -0.016 | -0.103 | – | – |
| TAOK2 (UniProt Q9UL54) | 0.006 | -0.034 | 0.729 (active) | 0.038 | 0.058 | – | – | 0.072 | -0.031 | 0.072 |
| SLC25A36 (UniProt Q96CQ1) | 0.024 | -0.129 | 0.027 | -0.027 | -0.026 | -0.021 | 0.08 | – | 0.041 | 0.038 |
| TAF11 (UniProt Q15544) | 0.174 | -0.144 | 0.124 | -0.242 | 0.071 | – | – | – | -0.04 | 0.051 |

Source: the supplement of paper PMC10849652
